From PubChem BioAssay
Many of the other results were omitted from the sample, so hits are more common in it than they were.
Tgondii IFNg: T. gondii growth inhibition with IFN-gamma, primary screen, cell-based | AID 1259416, 2018 | activity change, negative = inhibition, % (no concentration beside the values) | 69,000 tested, 3.8% active | Toxoplasma gondii growth in IFN-gamma-treated host cells; active compounds read low; in the data active = activity change below about -70%, passing the limit was not always enough;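 also: host cells are HeLa cells infected with Toxoplasma gondii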
* hit, by the source's call; ! = not confirmed by another sample.

For O=C(Nc1ccc(OC(F)(F)F)cc1)c1c(O)c2ccccc2[nH]c1=O the results were Tgondii IFNg 10.
For OC(COc1ccccc1Cl)Cn1c2ccccc2c2ccccc21 (centres undefined) the results were Tgondii IFNg -46.
`Cc1cc(C)n(CCCNC(=O)c2cn(CC3CCCNC3)nn2)n1` (centres undefined) gave Tgondii IFNg 0.
`O=C(Nc1cccc(F)c1)c1c(O)c2cccnc2n(-c2ccccc2)c1=O` gave Tgondii IFNg 10.
Screening CCOC(=O)c1[nH]ncc1CN1CCCn2cncc2C1 returned Tgondii IFNg -1.
`Cc1cccc(-c2nnc(-c3nc(NCc4ccccc4)c4ccccc4n3)o2)c1` gave Tgondii IFNg -107*.
C#C[C@]1(OC(C)=O)CCC2C3CCC4=CC(=O)CC[C@@H]4C3CC[C@@]21C (some centres undefined) was read as Tgondii IFNg -83*!.
`Cc1cc(C)nc(N2CCC(CNC(=O)c3cc(C(C)(C)C)[nH]n3)CC2)n1` gave Tgondii IFNg -77*.
Screening CCOc1ccc(-c2nc3c(s2)CN(C(=O)Nc2ccc(C)c(C)c2)CC3)cc1 returned Tgondii IFNg -106*.
For CSc1ccc(CNc2nc(-c3nnc(-c4ccc(F)cc4)o3)nc3ccccc23)cc1 the results were Tgondii IFNg -13.
`CCc1cnc(C)nc1N1CC(c2ccncc2)C1` gave Tgondii IFNg 5.
Cc1oc(-c2cccc(Cl)c2)nc1Cn1nnc(-c2nc(-c3ccccc3)no2)c1C was read as Tgondii IFNg 51.
Screening CC(C)Oc1ccc(CNC(=O)c2nc(N3CCOCC3)c3ccccc3n2)cc1 returned Tgondii IFNg -79*.
For COCCSc1nnc(NC(=O)c2ccco2)s1 the results were Tgondii IFNg 192.
`CCc1cc(CN(C)C(=O)Cn2cc(C(F)(F)F)ccc2=O)on1` gave Tgondii IFNg -2.
CCc1cc(C(=O)Cc2nc3ccccc3s2)c(O)cc1O was read as Tgondii IFNg 96.
`CC(=O)c1ccc(-c2cccs2)s1` gave Tgondii IFNg -31.
For COc1ccc([C@H]2CC=CC[C@H](C)Oc3ccccc3C(=O)N(C)[C@@H](C(C)C)C(=O)N2)c(OC)c1 (mixture of isomers) the results were Tgondii IFNg -11.
`O=C(CCN1CCN(CCn2cncn2)CC1)Nc1nccs1` gave Tgondii IFNg 17.
For C=CCn1c(SCC(=O)OCC)nc2sc3c(c2c1=O)CC(C)(C)OC3 the results were Tgondii IFNg -7.
For O=C(CC1COCCN1)NCC1(c2cccc(F)c2)CCOCC1 (centres undefined) the results were Tgondii IFNg 11.
`COC(=O)c1ccc(NC(=O)c2c(O)c3cccnc3n(-c3ccc(F)cc3)c2=O)cc1` gave Tgondii IFNg 4.
`CS(=O)(=O)Nc1ccc2oc3ccccc3c(=O)c2c1` gave Tgondii IFNg -92*.
Screening O=C(Nc1ccn(Cc2ccc(Cl)cc2Cl)n1)c1ccc(F)cc1 returned Tgondii IFNg -97*.
`CCN1CCC2(CC1)OC(=O)C(C)=C2C(=O)Nc1ccc2c(c1)OCO2` gave Tgondii IFNg 124.
For O=C(NO)c1cnc(N2CCN(S(=O)(=O)c3ccc4ccccc4c3)CC2)nc1 the results were Tgondii IFNg -70.
For CCC(=O)Nc1cccc(C(=O)NCCCn2ccc3ccccc32)c1 the results were Tgondii IFNg 5.
Screening CCC(c1ccc(F)cc1)n1cc(C(=O)Nc2nc(-c3ccccn3)cs2)nn1 (centres undefined) returned Tgondii IFNg -97*.
CCN(CC)CC1CCN(c2ncc3ncnc(Nc4ccc(F)c(Cl)c4)c3n2)CC1 was read as Tgondii IFNg 4.
`COc1ccc(CN2CCc3nc(SCc4nc(-c5ccccc5)oc4C)[nH]c(=O)c3C2)cc1` gave Tgondii IFNg -15.
COC(=O)c1c(NCCc2ccccc2)c2cc(F)ccc2[nH]c1=O was read as Tgondii IFNg 7.
`Cc1ccccc1NC(=O)N1CCC(c2nc(CCNC(=O)C(C)C)cs2)CC1` gave Tgondii IFNg 60.
`CN1[C@@H]2CC[C@H]1CC(OC(=O)c1c[nH]c3ccccc13)C2` (some centres undefined) gave Tgondii IFNg -5.
For O=C(Nc1ccc(-c2nc(-c3ccccc3)co2)cc1)Nc1ccc(Br)cc1F the results were Tgondii IFNg 100.
For CN(C)C(C(=O)N1CCC(c2ccc(-c3ccn[nH]3)cn2)CC1)c1ccc(Cl)cc1 (centres undefined) the results were Tgondii IFNg -10.
For CCN1CCC2(CC1)OC(=O)C(C)=C2C(=O)NCCCN1CCC(Cc2ccccc2)CC1 the results were Tgondii IFNg 15.
For CCN1C(=O)CCc2cc(NS(=O)(=O)c3ccc(C(F)(F)F)cc3)ccc21 the results were Tgondii IFNg -103*.
For C[C@@H]1CN([C@H](C)CO)S(=O)(=O)c2ccc(-c3ccc(F)cc3)cc2O[C@H]1CN(C)Cc1ccccc1C(=O)O the results were Tgondii IFNg 32.
For c1ccc2c3c([nH]c2c1)CN(Cc1cc2n(n1)CCNC2)CC3 the results were Tgondii IFNg 3.
For COCCC1CCCCN1C(=O)c1ccc(-n2cnnc2)cc1 (centres undefined) the results were Tgondii IFNg 3.
Screening Cn1cc(C(=O)C2CCN(C(=O)c3ccccc3F)CC2)c(N)n1 returned Tgondii IFNg 9.
Screening COc1ccc(-c2nc3c(s2)CN(S(=O)(=O)c2ccc(F)cc2)CC3)cc1OC returned Tgondii IFNg 18.
For Cc1c(C)c(C)c(CSCc2n[nH]c(=S)n2-c2ccc(F)cc2)c(C)c1C the results were Tgondii IFNg -86*.
`CSc1cccc(NC(=O)NCC(c2cccnc2)c2cn(C)c3ccccc23)c1` (centres undefined) gave Tgondii IFNg 240.
`CCCn1c(=O)c(-c2nc(-c3cccc(OC)c3)no2)c(O)c2ccccc21` gave Tgondii IFNg -3.
Screening Cc1nc(CCNC(=O)[C@H]2CCCN2S(=O)(=O)c2ccc(Cl)s2)cs1 returned Tgondii IFNg 5.
CN(C)S(=O)(=O)c1ccc2c(c1)cc(C(=O)NCc1ccccc1)n2Cc1ccncc1 was read as Tgondii IFNg -13.
`Oc1ccc(-c2nc(-c3ccc(F)cc3)c(-c3ccncc3)[nH]2)cc1` gave Tgondii IFNg -80*.
Screening CCc1cnc(N2[C@H](C#N)[C@H](c3ccc(C#Cc4ccccc4F)cc3)[C@@H]2CO)s1 returned Tgondii IFNg -57.
For O=C(CSc1cccc2cccnc12)OCC(=O)c1ccccc1 the results were Tgondii IFNg -89*.
COc1cc2c(cc1OC)C(c1c(-c3ccccc3)noc1C)=NCC2 was read as Tgondii IFNg -38.
CC(Cn1cccn1)c1nc(CCc2ccccc2)nn1-c1ccccn1 (centres undefined) was read as Tgondii IFNg 13.
CCOC(=O)c1cccc(NC(=O)CN2C(=O)CCc3cc(S(=O)(=O)N4CCCCC4)ccc32)c1 was read as Tgondii IFNg -34.
Screening COc1ccc(-c2nnc(-c3nc(NCc4ccc(C)cc4)c4ccccc4n3)o2)cc1 returned Tgondii IFNg -4.
`COc1ccc(NC(=O)Cn2ncc3c(N4CCN(c5ccccc5)CC4)ncnc32)c(OC)c1` gave Tgondii IFNg -53.
`CC(C)n1cnnc1CCNC(=O)c1nc2ccc(F)cc2[nH]1` gave Tgondii IFNg 14.
For CN(Cc1ccsc1)Cc1cc(-c2ccncc2)no1 the results were Tgondii IFNg 6.
For CC(C)O[C@H]1CN(C(=O)CCNC(=O)c2ccc(F)cc2)C[C@@H]1O the results were Tgondii IFNg 5.
O=C(CCNC1CCC2(CCNCC2)CC1)Nc1ccc(F)cc1 was read as Tgondii IFNg -27.
For Cn1c(CN(Cc2ccncc2)Cc2ccc(F)cc2)nc2ccccc21 the results were Tgondii IFNg -41.
Screening CCOc1cccc(-c2noc(-c3c(O)c4cc(F)ccc4n(CC)c3=O)n2)c1 returned Tgondii IFNg 57.
